Shown are actives, neighbours in structure and some others; about 31% of the full set was active somewhere.
CYP2C9 act: increases human cytochrome P450 2C9 activity; recombinant CYP2C9, luciferin-H conversion, luminescence; active compounds read high; factor 1 = untreated enzyme, 0 = blocked; P11712; activation factor at 5 µM; 96,000 compounds, 1.4% hits;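 active = activation factor of 2 or more for CYP2C9 at a 5 µM dose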
CYP2C19 inh: inhibitors of human CYP2C19 | 96,000 compounds, 21% hits | CYP2C19 Supersomes, luciferin-H EGE luminescence, 30 min | inhibition, % at 5 µM;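 active = CYP2C19 inhibition above a set limit at 5 µM in the primary screen, cut at about 50% in these data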
Target sequence (P33261 whole entry, looked up): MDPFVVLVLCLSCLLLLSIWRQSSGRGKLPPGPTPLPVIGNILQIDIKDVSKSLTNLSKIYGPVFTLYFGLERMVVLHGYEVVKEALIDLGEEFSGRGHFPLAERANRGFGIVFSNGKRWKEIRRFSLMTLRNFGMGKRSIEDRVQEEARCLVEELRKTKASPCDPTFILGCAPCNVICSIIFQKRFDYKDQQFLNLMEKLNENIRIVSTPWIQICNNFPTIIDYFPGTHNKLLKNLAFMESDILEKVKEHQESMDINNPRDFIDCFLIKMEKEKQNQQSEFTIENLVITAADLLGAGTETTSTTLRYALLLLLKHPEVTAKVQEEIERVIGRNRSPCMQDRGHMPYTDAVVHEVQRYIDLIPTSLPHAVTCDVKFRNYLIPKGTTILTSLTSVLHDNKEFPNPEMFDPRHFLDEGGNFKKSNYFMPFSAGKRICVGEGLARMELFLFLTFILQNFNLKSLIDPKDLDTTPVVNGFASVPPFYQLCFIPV
CYP2C9 inh: inhibitors of human CYP2C9. CYP2C9 Supersomes, luciferin-H conversion, luminescence. inhibition, % at 5 µM. 96,000 compounds, 20% hits. AID 777;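 active = blocking of liver enzyme CYP2C9 beyond about 50% at 5 µM, limit read from the data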
CYP2C19 activ: increases human CYP2C19 enzyme activity; 96,000 tested, under 10 active; P33261; recombinant CYP2C19, luciferin-H EGE luminescence; active compounds read high; 0 = fully inhibited enzyme, 1 = untreated enzyme; activation factor at 5 µM;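 active = activation factor of at least 2 at 5 µM in the primary screen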
Hits are given with their value.

Cc1cccc(-c2c3c(=O)n(C)c(=O)n(C)c3cn2C(C)C)c1 was read as CYP2C9 act inactive, CYP2C19 inh inactive, CYP2C9 inh 57.0 and CYP2C19 activ inactive.
For CC(=O)c1c(C)nc2ccc(Cl)cn12 the results were CYP2C9 act inactive, CYP2C19 inh inactive, CYP2C9 inh inactive and CYP2C19 activ inactive.
Screening CC(=O)Nc1cc(S(=O)(=O)Nc2ccccc2)c(C)cc1C returned CYP2C9 act inactive, CYP2C19 inh inactive, CYP2C9 inh inactive and CYP2C19 activ inactive.
`CCCc1nc(S(=O)(=O)Cc2ccc(Cl)cc2Cl)n[nH]1` gave CYP2C9 act inactive, CYP2C19 inh 73, CYP2C9 inh inactive and CYP2C19 activ inactive.
Screening O=C(c1ccc(S(=O)(=O)N2CCCCC2)cc1)N1CCN(Cc2ccc3c(c2)OCO3)CC1 returned CYP2C9 act inactive, CYP2C19 inh inactive, CYP2C9 inh inactive and CYP2C19 activ inactive.
Screening CCN(CC)CCNC(=O)c1ccccc1N returned CYP2C9 act inactive, CYP2C19 inh 66.6, CYP2C9 inh 56.2 and CYP2C19 activ inactive.
Screening COC(=O)CN(c1ccc2c(c1)OCCO2)S(=O)(=O)c1ccccc1 returned CYP2C9 act inactive, CYP2C19 inh 84, CYP2C9 inh 64 and CYP2C19 activ inactive.
Screening Cc1nc(SCC(=O)Nc2cccc(Cl)c2)n[nH]1 returned CYP2C9 act inactive, CYP2C19 inh 63.6, CYP2C9 inh inactive and CYP2C19 activ inactive.
Screening CN1CCN(c2ccccc2NC(=O)COc2ccc(Br)cc2)CC1 returned CYP2C9 act inactive, CYP2C19 inh inactive, CYP2C9 inh 80 and CYP2C19 activ inactive.
Cn1nnnc1SCC(=O)c1ccco1 was read as CYP2C9 act inactive, CYP2C19 inh inactive, CYP2C9 inh inactive and CYP2C19 activ inactive.
Screening Cc1cc(C)cc(NC(=O)CSc2nnc(-c3ccccc3Br)o2)c1 returned CYP2C9 act inactive, CYP2C19 inh inactive, CYP2C9 inh inactive and CYP2C19 activ inactive.
For CC(C)N1CCC2(CC1)N=C(c1ccc3c(c1)OCO3)CC(c1cc(Cl)ccc1O)N2 (configuration not stated) the results were CYP2C9 act inactive, CYP2C19 inh inactive, CYP2C9 inh inactive and CYP2C19 activ inactive.
Screening CCN=C1SC(CC(=O)Nc2ccc(N3CCOCC3)cc2)C(=O)N1CC (configuration not stated) returned CYP2C9 act inactive, CYP2C19 inh inactive, CYP2C9 inh inactive and CYP2C19 activ inactive.
`CC1CCN(C(=S)c2cn(Cc3ccccc3F)c3ccccc23)CC1` gave CYP2C9 act inactive, CYP2C19 inh inactive, CYP2C9 inh inactive and CYP2C19 activ inactive.
For COc1ccc(N(CC(=O)Nc2ccc3c(c2)OCO3)S(C)(=O)=O)c(OC)c1 the results were CYP2C9 act inactive, CYP2C19 inh inactive, CYP2C9 inh 69 and CYP2C19 activ inactive.
CC(C)c1ccc(NC(=O)Nc2cc3sccc3n2C)cc1 was read as CYP2C9 act inactive, CYP2C19 inh inactive, CYP2C9 inh inactive and CYP2C19 activ inactive.
For C=CCn1c(CNC(=O)c2cccs2)nnc1SCC(=O)c1ccc(Br)cc1 the results were CYP2C9 act inactive, CYP2C19 inh inactive, CYP2C9 inh 60.7 and CYP2C19 activ inactive.
For COc1cc(CN(C(=O)c2ccco2)c2ccc(C)cc2)ccc1O the results were CYP2C9 act inactive, CYP2C19 inh inactive, CYP2C9 inh inactive and CYP2C19 activ inactive.
`CCOc1cc(N2CCOCC2)c(OCC)cc1NC(=O)Cc1cn2ccsc2n1` gave CYP2C9 act inactive, CYP2C19 inh inactive, CYP2C9 inh inactive and CYP2C19 activ inactive.
Screening Cc1ccc(C)c(/C(O)=C2\C(=O)C(=O)N(CCCn3ccnc3)C2c2ccncc2)c1 (configuration not stated) returned CYP2C9 act inactive, CYP2C19 inh inactive, CYP2C9 inh 53.1 and CYP2C19 activ inactive.
For CC(Sc1nnc(Cc2cccs2)n1C1CCCCC1)C(=O)N1CCc2ccccc21 (configuration not stated) the results were CYP2C9 act inactive, CYP2C19 inh 78, CYP2C9 inh 76 and CYP2C19 activ inactive.
For O=C(Nc1cccc(-c2nc3ncccc3o2)c1)c1cc2ccccc2o1 the results were CYP2C9 act inactive, CYP2C19 inh inactive, CYP2C9 inh 89.0 and CYP2C19 activ inactive.
For CC1(C)CC(=O)C(C=Nc2ccc3cn[nH]c3c2)=C(O)C1 the results were CYP2C9 act inactive, CYP2C19 inh 54, CYP2C9 inh inactive and CYP2C19 activ inactive.
For O=C(O)CC1SC(=Nc2ccccc2)N(c2ccccc2)C1=O (configuration not stated) the results were CYP2C9 act inactive, CYP2C19 inh inactive, CYP2C9 inh inactive and CYP2C19 activ inactive.
`O=C(Nc1ccc(N2CCN(C(=O)c3ccccc3)CC2)cc1)c1ccc2c(c1)OCO2` gave CYP2C9 act inactive, CYP2C19 inh inactive, CYP2C9 inh inactive and CYP2C19 activ inactive.
Screening Cc1c(Cl)ccc2c1NC(=O)C21NC(CCC(N)=O)[C@H]2C(=O)N(c3ccc(Cl)cc3)C(=O)[C@H]21 (some centres not stated) returned CYP2C9 act inactive, CYP2C19 inh 57, CYP2C9 inh 70 and CYP2C19 activ inactive.
COc1nc(N(C#N)CC(N)=O)nc(N2CCCC2)n1 was read as CYP2C9 act inactive, CYP2C19 inh inactive, CYP2C9 inh inactive and CYP2C19 activ inactive.
Screening CC1=C(C)CS(=O)N(S(=O)(=O)c2ccccc2)C1 (configuration not stated) returned CYP2C9 act inactive, CYP2C19 inh inactive, CYP2C9 inh inactive and CYP2C19 activ inactive.
CCSc1nc2c(sc3ccccc32)c(=O)n1C(C)C was read as CYP2C9 act inactive, CYP2C19 inh inactive, CYP2C9 inh inactive and CYP2C19 activ inactive.
Screening c1ccc(-c2cc(CSc3nc4ccccc4[nH]3)on2)cc1 returned CYP2C9 act inactive, CYP2C19 inh inactive, CYP2C9 inh 62 and CYP2C19 activ inactive.
`CCNC(=O)CN(Cc1ccccc1)S(=O)(=O)c1ccccc1` gave CYP2C9 act inactive, CYP2C19 inh inactive, CYP2C9 inh inactive and CYP2C19 activ inactive.
For O=S(=O)(Cc1nc2ccccc2s1)c1ccccc1 the results were CYP2C9 act 2.3, CYP2C19 inh inactive, CYP2C9 inh inactive and CYP2C19 activ inactive.
CCCCN(CC)C(=O)CSc1nc2ccccc2c(=O)n1CC1COc2ccccc2O1 (configuration not stated) was read as CYP2C9 act inactive, CYP2C19 inh inactive, CYP2C9 inh 74 and CYP2C19 activ inactive.
`CCn1c(-c2cc3ccccc3cc2O)n[nH]c1=S` gave CYP2C9 act inactive, CYP2C19 inh 52.5, CYP2C9 inh inactive and CYP2C19 activ inactive.
For Cn1c(=O)c2c(nc(Cl)n2Cc2ccc(Cl)c(Cl)c2)n(C)c1=O the results were CYP2C9 act inactive, CYP2C19 inh inactive, CYP2C9 inh inactive and CYP2C19 activ inactive.
For O=C1c2ccccc2C(=O)N1CCN1CCOCC1 the results were CYP2C9 act inactive, CYP2C19 inh inactive, CYP2C9 inh inactive and CYP2C19 activ inactive.
CC(C)CCNC(=O)C(C)N(Cc1ccc(F)cc1)C(=O)c1ccc(CN2CCCCC2)o1 (configuration not stated) was read as CYP2C9 act inactive, CYP2C19 inh inactive, CYP2C9 inh inactive and CYP2C19 activ inactive.
